In article PMC9911399, “Two distinct binding modes provide the RNA-binding protein RbFox with extraordinary sequence specificity”:
Where a chain is given by its changes, count along the chain named. Over roughly 16,000 sequences, “ka relative to ugcaugu” has its median near 0.0091; the highest 2% begin near 0.032. Shown is part of a subset that was picked to be rich in the highest values.

T1: RBFOX1 RRM (Homo sapiens, UniProt Q9NWB1 109-208)
T1 sequence: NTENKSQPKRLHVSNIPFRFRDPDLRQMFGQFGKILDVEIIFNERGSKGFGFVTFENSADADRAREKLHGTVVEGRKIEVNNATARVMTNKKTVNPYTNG

B1: AUUGUUU (DNA:RNA)
RNA: GGGAGACCGGAAUUCAGAUUGUCCAUUGUUUUUAAAUCCCGUCGUAGCCACCA
DNA 1: CAATCTGAATTCCGGTCTCCC
DNA 2: TGGTGGCTACGACGGGATT
B2: GUUCAGC (DNA:RNA)
RNA: B1 RNA with A25G, G28C, U29A, U30G, U31C
DNA 1: CAATCTGAATTCCGGTCTCCC
DNA 2: TGGTGGCTACGACGGGATT
B3: AAUAUGG (DNA:RNA)
RNA: B1 RNA with U26A, G28A, U30G, U31G
DNA 1: CAATCTGAATTCCGGTCTCCC
DNA 2: TGGTGGCTACGACGGGATT
B4: CGCGAUU (DNA:RNA)
RNA: B1 RNA with A25C, U26G, U27C, U29A
DNA 1: CAATCTGAATTCCGGTCTCCC
DNA 2: TGGTGGCTACGACGGGATT
B5: UAUGUGA (DNA:RNA)
RNA: B1 RNA with A25U, U26A, U30G, U31A
DNA 1: CAATCTGAATTCCGGTCTCCC
DNA 2: TGGTGGCTACGACGGGATT
B6: GUAUUGA (DNA:RNA)
RNA: B1 RNA with A25G, U27A, G28U, U30G, U31A
DNA 1: CAATCTGAATTCCGGTCTCCC
DNA 2: TGGTGGCTACGACGGGATT
B7: ACGGAUU (DNA:RNA)
RNA: B1 RNA with U26C, U27G, U29A
DNA 1: CAATCTGAATTCCGGTCTCCC
DNA 2: TGGTGGCTACGACGGGATT
B8: GUUAAAU (DNA:RNA)
RNA: B1 RNA with A25G, G28A, U29A, U30A
DNA 1: CAATCTGAATTCCGGTCTCCC
DNA 2: TGGTGGCTACGACGGGATT
B9: CGGGAUU (DNA:RNA)
RNA: B1 RNA with A25C, U26G, U27G, U29A
DNA 1: CAATCTGAATTCCGGTCTCCC
DNA 2: TGGTGGCTACGACGGGATT
B10: CGGGCGU (DNA:RNA)
RNA: B1 RNA with A25C, U26G, U27G, U29C, U30G
DNA 1: CAATCTGAATTCCGGTCTCCC
DNA 2: TGGTGGCTACGACGGGATT
B11: GGAUUUU (DNA:RNA)
RNA: B1 RNA with A25G, U26G, U27A, G28U
DNA 1: CAATCTGAATTCCGGTCTCCC
DNA 2: TGGTGGCTACGACGGGATT
B12: GGGAAAU (DNA:RNA)
RNA: B1 RNA with A25G, U26G, U27G, G28A, U29A, U30A
DNA 1: CAATCTGAATTCCGGTCTCCC
DNA 2: TGGTGGCTACGACGGGATT
B13: GGGGAAU (DNA:RNA)
RNA: B1 RNA with A25G, U26G, U27G, U29A, U30A
DNA 1: CAATCTGAATTCCGGTCTCCC
DNA 2: TGGTGGCTACGACGGGATT
B14: GGGCGUU (DNA:RNA)
RNA: B1 RNA with A25G, U26G, U27G, G28C, U29G
DNA 1: CAATCTGAATTCCGGTCTCCC
DNA 2: TGGTGGCTACGACGGGATT
B15: GGGGCGU (DNA:RNA)
RNA: B1 RNA with A25G, U26G, U27G, U29C, U30G
DNA 1: CAATCTGAATTCCGGTCTCCC
DNA 2: TGGTGGCTACGACGGGATT
B16: GGGAUUU (DNA:RNA)
RNA: B1 RNA with A25G, U26G, U27G, G28A
DNA 1: CAATCTGAATTCCGGTCTCCC
DNA 2: TGGTGGCTACGACGGGATT
B17: UCCGGCA (DNA:RNA)
RNA: B1 RNA with A25U, U26C, U27C, U29G, U30C, U31A
DNA 1: CAATCTGAATTCCGGTCTCCC
DNA 2: TGGTGGCTACGACGGGATT
B18: ACUUCCC (DNA:RNA)
RNA: B1 RNA with U26C, G28U, U29C, U30C, U31C
DNA 1: CAATCTGAATTCCGGTCTCCC
DNA 2: TGGTGGCTACGACGGGATT
B19: ACGCCGU (DNA:RNA)
RNA: B1 RNA with U26C, U27G, G28C, U29C, U30G
DNA 1: CAATCTGAATTCCGGTCTCCC
DNA 2: TGGTGGCTACGACGGGATT
B20: UGCCAAA (DNA:RNA)
RNA: GGGAGACCGGAAUUCAGAUUGUCCUGCCAAAUUAAAUCCCGUCGUAGCCACCA
DNA 1: CAATCTGAATTCCGGTCTCCC
DNA 2: TGGTGGCTACGACGGGATT
B21: GAGCACG (DNA:RNA)
RNA: B20 RNA with U25G, G26A, C27G, A30C, A31G
DNA 1: CAATCTGAATTCCGGTCTCCC
DNA 2: TGGTGGCTACGACGGGATT
B22: GAGCAUC (DNA:RNA)
RNA: B20 RNA with U25G, G26A, C27G, A30U, A31C
DNA 1: CAATCTGAATTCCGGTCTCCC
DNA 2: TGGTGGCTACGACGGGATT
B23: GAGCACC (DNA:RNA)
RNA: B20 RNA with U25G, G26A, C27G, A30C, A31C
DNA 1: CAATCTGAATTCCGGTCTCCC
DNA 2: TGGTGGCTACGACGGGATT
B24: GAGCAUG (DNA:RNA)
RNA: B20 RNA with U25G, G26A, C27G, A30U, A31G
DNA 1: CAATCTGAATTCCGGTCTCCC
DNA 2: TGGTGGCTACGACGGGATT

Each binder was assayed against T1, RBFOX1 RRM (assay: EMSA; HiTS-Eq, 1 nM pool, 10 min; buffer printed only for the single-RNA assays: 10 mM Tris pH 7.5, 150 mM NaCl, 3.4 mM EDTA, 0.001% NP-40, 30 C). Details: tags: His6 N-terminal (pET28a); label: 5' 32P.
How it was run: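 Relative association constants, normalised to the cognate motif, were derived by comparing read counts of each RNA species with those of the control reaction. The RNA sequenced was the free fraction, separated by 8% native PAGE after a 10 min equilibration in 50 µL of 1 nM 5′-radiolabelled RNA (7 randomized nucleotides) with increasing concentrations of purified wild-type or mutant RbFox RRM.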

Row | Binder | binding signal
1 | B1 | 0.0146 KA relative to UGCAUGU
2 | B2 | 0.0147 KA relative to UGCAUGU
3 | B3 | 0.00711 KA relative to UGCAUGU
4 | B4 | 0.0158 KA relative to UGCAUGU
5 | B5 | 0.0133 KA relative to UGCAUGU
6 | B6 | 0.0118 KA relative to UGCAUGU
7 | B7 | 0.00809 KA relative to UGCAUGU
8 | B8 | 0.00766 KA relative to UGCAUGU
9 | B9 | 0.03 KA relative to UGCAUGU
10 | B10 | 0.029 KA relative to UGCAUGU
11 | B11 | 0.0184 KA relative to UGCAUGU
12 | B12 | 0.0288 KA relative to UGCAUGU
13 | B13 | 0.0354 KA relative to UGCAUGU
14 | B14 | 0.0253 KA relative to UGCAUGU
15 | B15 | 0.0374 KA relative to UGCAUGU
16 | B16 | 0.0372 KA relative to UGCAUGU
17 | B17 | 0.0141 KA relative to UGCAUGU
18 | B18 | 0.00296 KA relative to UGCAUGU
19 | B19 | 0.00555 KA relative to UGCAUGU
20 | B20 | 0.0103 KA relative to UGCAUGU
21 | B21 | 0.0394 KA relative to UGCAUGU
22 | B22 | 0.018 KA relative to UGCAUGU
23 | B23 | 0.00895 KA relative to UGCAUGU
24 | B24 | 0.713 KA relative to UGCAUGU
